Active and inactive are the calls of the source. Rule for the calls: active = hit-call score of the fitted dose curve at least 0.9, where 1 is the maximum; inactive = score below 0.9.
target: human LYN Proto-Oncogene, Src family Tyrosine Kinase (LynB), LYN (gene 4067) (UniProt P07948); test: NVS_ENZ_hLynB: NovaScreen (NVS) Enzymatic Assay for human LYN Proto-Oncogene, Src family Tyrosine Kinase (LynB)
Method: NVS_ENZ_hLynB is a biochemical, single-readout assay that uses extracted gene-proteins in a cell-free assay. Measurements were taken 1 hour after chemical dosing in a 384-well plate.NVS_ENZ_hLynB is one of one assay component(s) measured or calculated from the NVS_ENZ_hLynB assay. It is designed to make measurements of enzyme activity, a form of enzyme reporter, as detected with fluorescence intensity signals by Fluorescence and electrophoretic mobility shift technology.Data from the assay component NVS_ENZ_hLynB was analyzed into 1 assay endpoint. This assay endpoint, NVS_ENZ_hLynB, was analyzed in the positive analysis fitting direction relative to DMSO as the negative control and baseline of activity. Using a type of enzyme reporter, loss-of-signal activity can be used to understand changes in the enzymatic activity as they relate to the gene LYN. Furthermore, this assay endpoint can be referred to as a primary readout, because this assay has produced multiple assay endpoints where this one serves a enzymatic activity function. To generalize the intended target to other relatable targets, this assay endpoint is annotated to the kinase intended target family, where the subfamily is non-receptor tyrosine kinase. […]

Sequence of human LYN Proto-Oncogene, Src family Tyrosine Kinase (LynB), LYN (gene 4067) (P07948 whole entry, looked up): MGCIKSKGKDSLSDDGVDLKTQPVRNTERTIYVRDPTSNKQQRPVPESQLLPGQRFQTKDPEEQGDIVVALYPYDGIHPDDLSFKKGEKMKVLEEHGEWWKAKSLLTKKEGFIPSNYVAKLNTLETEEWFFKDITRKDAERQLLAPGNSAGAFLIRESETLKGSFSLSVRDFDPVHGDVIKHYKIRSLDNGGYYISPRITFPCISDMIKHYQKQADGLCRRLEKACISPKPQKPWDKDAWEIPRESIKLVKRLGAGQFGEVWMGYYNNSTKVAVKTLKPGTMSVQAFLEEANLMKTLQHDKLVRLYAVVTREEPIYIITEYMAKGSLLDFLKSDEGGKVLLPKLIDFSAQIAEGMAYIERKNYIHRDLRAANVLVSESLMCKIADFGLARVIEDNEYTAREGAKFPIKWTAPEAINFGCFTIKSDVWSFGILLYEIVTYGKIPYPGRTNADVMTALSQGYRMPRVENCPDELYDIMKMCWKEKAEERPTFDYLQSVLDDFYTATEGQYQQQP

Structure (SMILES) | outcome
CCOCN(C(=O)CCl)c1c(C)cccc1CC | inactive

Source: PubChem BioAssay AID2283172 (EPA ToxCast)
